# Compounds with a hit are over-represented: about 2.9% of the library has one in this group of screens.
# MEKK2 mut-MEK5: MEK5 binding signal on mutant MEKK2 PB1, primary screen, biochemical, multiplex bead flow cytometry, Alexa488-MEK5 | percent response, % at 10 µM | AID 1530, 2009 | 290,000 tested, 0.35% active | Alexa488-MEK5 binding to MEKK2 mutant; in the data active means percent response above about 24%, passing the limit was not always enough
# MEKK3 PB1 HTS: modulators of MEKK3-MEK5 PB1 binding, primary screen, biochemical, wildtype MEKK3, multiplex bead flow cytometry, Alexa488-MEK5. bead-based flow cytometry, Alexa488-MEK5 binding to MEKK3; actives lie on both sides; 0 = blocked by unlabeled MEK5, 100 = vehicle. binding response (% of control), % at 10 µM. 290,000 tested, 1.4% active. AID 1529, 2009;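 active means binding response more than 3 SD above or below the average of its plate-row segment, actives on both sides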;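 further: Alexa488 bead fluorescence after subtracting the streptavidin-only scavenger bead signal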
# Target sequence (Q99759 whole entry, looked up): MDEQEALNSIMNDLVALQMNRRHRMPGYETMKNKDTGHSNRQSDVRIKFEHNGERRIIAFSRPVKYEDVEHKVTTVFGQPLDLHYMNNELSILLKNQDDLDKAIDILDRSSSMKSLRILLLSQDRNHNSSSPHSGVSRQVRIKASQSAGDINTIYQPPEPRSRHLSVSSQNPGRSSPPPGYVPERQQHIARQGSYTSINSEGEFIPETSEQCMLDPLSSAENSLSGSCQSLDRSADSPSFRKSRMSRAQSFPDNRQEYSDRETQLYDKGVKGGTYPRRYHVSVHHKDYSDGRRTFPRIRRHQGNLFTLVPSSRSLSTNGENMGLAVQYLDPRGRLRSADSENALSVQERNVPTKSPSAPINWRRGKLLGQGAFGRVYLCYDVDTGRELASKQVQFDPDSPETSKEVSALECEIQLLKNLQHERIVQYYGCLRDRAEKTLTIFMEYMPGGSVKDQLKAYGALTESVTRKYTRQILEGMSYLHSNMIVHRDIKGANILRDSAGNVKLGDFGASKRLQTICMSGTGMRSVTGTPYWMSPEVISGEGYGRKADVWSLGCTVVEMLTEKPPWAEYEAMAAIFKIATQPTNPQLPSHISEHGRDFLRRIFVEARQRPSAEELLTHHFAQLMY
# Beta2AR agonist: beta2AR agonists driving receptor internalization, primary screen, cell-based, FAP fluorogen, flow cytometry | Beta-2 adrenergic receptor (Homo sapiens), P07550 | response, % (no concentration beside the values) | 340,000 tested, 0.43% active | AID 504454, 2011 | Am2.2-beta2AR cells;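 active means response above a set limit, near 3 SD of response in nonfluorescent compounds, cut at about 42% in these data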
# GRK2 aptamer HTS: compounds blocking aptamer binding on GRK2 – biochemical, human GRK2, bead flow cytometry, HTS, primary screen; Beta-adrenergic receptor kinase 1 (Homo sapiens), P25098; FAM-aptamer displacement from GRK2; inhibition of aptamer binding, % at 10 µM; 330,000 tested, 0.59% active; AID 488847, 2010;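 active means inhibition of aptamer binding above 40%, roughly 3 SD of noise, on plates passing a quality check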;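 further: median bead fluorescence of bound FAM aptamer so fluorescent compounds give negative values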
# MEKK2wt PB1 HTS: modulators of MEK5 binding to wildtype MEKK2, primary screen, biochemical, multiplex bead flow cytometry, Alexa488-MEK5. Mitogen-activated protein kinase kinase kinase 2 (Homo sapiens), Q9Y2U5. Alexa488-MEK5 binding to MEKK2 WT; actives lie on both sides. binding response (% of control), % at 10 µM. 290,000 tested, 1.1% active. AID 1531, 2009; in the data active means binding response below about 67% or above about 130%
# A number is an active result; 0 = inactive; - = no result given; [ ] = another dose, or the depositor's remark.
SMILES,MEKK2 mut-MEK5,MEKK3 PB1 HTS,Beta2AR agonist,GRK2 aptamer HTS,MEKK2wt PB1 HTS
Cc1ccc(-c2cc(C(=O)NCCCN3CCCC3)c3ccccc3n2)cc1C,0,0,0,0,141
CC1CCCCN1CCCNC(=O)C1CCN(c2nnc(-n3cccc3)s2)CC1 (configuration not stated),0,0,0,0,150
Cc1cc(C(=O)Cn2ncc(Cl)c(Cl)c2=O)c(C)n1CC(F)(F)F,0,0,43,0,0
COc1ccc(/C=N/NC(=O)c2ccncc2)cc1OC,0,0,0,0,0
CN1CCN(Cc2nc3ccccc3c(=O)n2Cc2nc(-c3cccc([N+](=O)[O-])c3)cs2)CC1,0,0,0,-,0
Cc1ccc(Oc2nc(-c3cccnc3)nc3ccccc23)c([N+](=O)[O-])n1,0,0,0,0,0
Cc1ccc(C)n1Cc1ccc(C(=O)O)cc1,0,0,0,88,0
CCC1CCCCN1CCCNC(=O)c1ccc2c(c1)c(C)c(C)n2C (configuration not stated),0,0,0,0,158
Cc1cccc(Nc2c(O)nc[nH]c2=O)c1,-,-,0,-,-
CCN1C/C(=C\c2cccc([N+](=O)[O-])c2)C(=O)/C(=C/c2cccc([N+](=O)[O-])c2)C1,0,0,85,-,0
CCCCCCn1c(COc2ccccc2F)nnc1SCC(=O)NC1CCS(=O)(=O)C1 (configuration not stated),-,-,0,-,-
Cc1ccc2nc(Cc3ccc(N)cc3)[nH]c2c1,0,0,0,0,0
CCOC(=O)c1ccc(NC(=S)NC(=O)c2nn(CC)cc2Br)cc1,0,0,0,0,0
COc1ccc(C(=O)N2CCCc3ccccc32)cc1,0,0,0,0,0
CCCN(CC(=O)Nc1ccccc1C)C(=O)c1ccc(N2CCCC2=O)cc1,-,-,0,0,-
O=C(N=C1c2ccccc2CN1c1ccc(F)c(F)c1)c1cccnc1,0,0,0,0,0
O=C(c1ccco1)N1CCN(c2ccc([N+](=O)[O-])cn2)CC1,0,0,0,0,0
C(=N\NC1=Nc2cccc3cccc1c23)/c1ccccn1,0,0,0,-,8.0
CN(C)/C=N/C(=S)Nc1ccccc1F,0,0,51,0,0
CCC1=Nc2cc(C(=O)NCCN3CCCC3)ccc2Sc2ccccc21,0,0,0,0,135
CCN(CC)CCCNC(=O)c1ccc(S(=O)(=O)Nc2ccc(C)c(C)c2)cc1,-,-,0,0,-
OC(COCC(F)(F)C(F)(F)C(F)(F)C(F)F)Cn1c2ccc(Cl)cc2c2cc(Cl)ccc21 (configuration not stated),53,0,0,0,0
CC1=Nc2ccccc2/C1=C\c1nc(-c2ccccc2)oc1O,0,0,0,0,4.0
CCCCN(C)C1CCN(C(=S)Nc2ccc(OCC)cc2)CC1,0,0,0,0,0
Clc1ccc(COc2cccc(CNCc3ccncc3)c2)cc1,0,0,0,0,0
SMILES,MEKK2 mut-MEK5,MEKK3 PB1 HTS,Beta2AR agonist,GRK2 aptamer HTS,MEKK2wt PB1 HTS
N=c1oc2ccccc2cc1-c1nc(-c2ccccc2)cs1,0,0,0,0,0
COC(=O)C1CCN(C(=O)COC(=O)C2CCN(S(=O)(=O)c3c(Cl)cccc3Cl)CC2)CC1,-,-,0,0,-
O=C(COc1ccc2ccc(=O)oc2c1)Nc1cc([N+](=O)[O-])ccc1F,-,-,60,0,-
O=C(COC(=O)C1CCC(=O)N1)Nc1ccc(Oc2ccccc2)cc1 (configuration not stated),0,0,0,0,0
CC1CC(C)CN(CCCNC(=O)C2CCN(c3nnc(-n4cccc4)s3)CC2)C1 (configuration not stated),0,0,0,0,155
C=CCOc1ccccc1CNCCc1ccc(S(N)(=O)=O)cc1,0,0,0,0,0
CC1CCN(CCCNC(=O)c2cc3sccc3n2C)CC1,0,0,0,0,0
CCOc1ccc2nc(N3CCCC(C(=O)NCCCN4CC(C)CC(C)C4)C3)sc2c1 (configuration not stated),0,0,0,0,142
CC1CCCC(NC(=O)COC(=O)c2ccc(S(=O)(=O)N3CCOCC3)cc2)C1C (configuration not stated),0,0,0,0,0
CN(CC(=O)N1CCN(Cc2ccccc2)CC1)S(=O)(=O)c1cccc2nsnc12,0,0,0,0,0
COc1ccc(C(=O)NC(=S)N2CC(C)OC(C)C2)cc1OC (configuration not stated),0,0,0,56,0
COc1cccc(/C=C2/Sc3ccc(C(=O)NCCN4CCCC4)cc3NC2=O)c1,30,0,0,0,188
C=C(C)CN=CC1(C)CCC(C)=CO1 (configuration not stated),-,-,0,-,-
O=c1c(=NNc2ccccc2Cl)c(=O)c2ccccc12,0,77[inhibitor],0,-,0
CCCCc1nnc(NC(=O)CSc2nc(O)c(Cc3ccccc3)c(=O)[nH]2)s1,0,0,0,0,0
O=C(NC(=S)NC12CC3CC(CC(C3)C1)C2)c1ccc(F)cc1,-,-,-,0,-
CCOc1ccc(NCc2cccn2-c2nnc(N3CCC(C(=O)NCCCN4CCCCC4CC)CC3)s2)cc1 (configuration not stated),24,0,0,0,0
C=CCN1C(=O)/C(=C/C=C2/N(CC)c3ccc(S(=O)(=O)N(C)C)cc3N2CC)SC1=S,0,0,0,0,36[inhibitor]
Cc1ccc2sc(N(CCCN(C)C)C(=O)CCS(=O)(=O)c3ccccc3)nc2c1C,0,0,0,0,151
CCCn1nc(C(=O)Nc2nnc(CC)s2)c2ccccc2c1=O,0,0,0,0,-5.0
CCCCNC(=O)O[C@@H]1C[C@H]2CCCC(=O)N3CC[C@@H](C1)[C@@H]23,0,0,0,0,0
CCCCCCCN(c1ccccc1)[C@@H]1C[C@H]2CCCC(=O)N3CC[C@@H](C1)[C@@H]23,-,-,91,-,-
CC(=O)c1cccc(NC(=O)/C=C/c2ccc(S(=O)(=O)N3CCOCC3)cc2)c1,-,-,0,96,-
COc1ccc(/C=C(/C(=O)c2cccs2)N2C=CC=CC2=C(C#N)C#N)cc1,0,0,77,-,0
COc1cccc2cc(C(=O)C3=C(O)C(=O)N(c4cc(C)on4)C3c3cccs3)oc12 (configuration not stated),0,0,0,0,-11
COc1ccc(-c2noc(CCC(=O)Nc3ccc4c(c3)OCCO4)n2)cc1,0,0,0,0,0
O=[N+]([O-])c1c(NCCCO)cc(Sc2nc3ccccc3s2)c2nonc12,-,-,96,0,-
Cc1cc(C)n(-c2ccc(Cl)c(C(=O)O)c2)n1,0,0,0,0,0
N#CC(C#N)=C1C=CC=CN1/C(=C\c1ccco1)C(=O)c1ccccc1,0,0,60,0,0

# Source: PubChem
